In PubChem BioAssay (EPA / NIEHS) one finds outcome and AC50 data, which are given here for five compounds.

Results filed as inconclusive are left out. The source made the active and inactive calls. How the source made its calls, unless noted: active means hit-call score of the fitted dose curve at least 0.9, where 1 is the maximum; inactive means score below 0.9.

Assay [1] in a line: ATG_PBREM_CIS: Attagene CIS-FACTORIAL HepG2 Assay for human Phenobarbital-responsive Enhancer Module (PBREM) (AID 2282955). Conditions: HepG2 PBREM cis-reporter, Attagene multiplexed transcription; actives raise or lower the signal. In a few lines: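 HepG2 cells transiently transfected with multiple cis-regulated reporter units measure endogenous transcription factor activity; 24 h compound exposure. Reporter mRNA quantified by RT-PCR, fluorescent labelling, HpaI digestion and capillary electrophoresis; bidirectional fit versus DMSO.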

Assay [2] concerns the target Paired box protein Pax-6 (Homo sapiens) (UniProt P26367). As to the kind of experiment: ATG_Pax6_CIS: Attagene CIS-FACTORIAL HepG2 Assay for human Paired Box 6 (PAX6) (AID 2282956). Conditions: HepG2 CIS-FACTORIAL PAX6 reporter transcription, RNA readout; actives raise or lower the signal. An outline of the steps: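 Read-out is reporter transcript level, measured by RT-PCR with fluorescent primer extension and capillary electrophoresis after 24 h dosing of transfected HepG2 cells. Activity in either direction fitted relative to DMSO control.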

Assay [3] is described as follows: ATG_PXRE_CIS: Attagene CIS-FACTORIAL HepG2 Assay for human Pregnane X Receptor Element (PXRE) (AID 2282957). Conditions: HepG2 Attagene CIS-FACTORIAL PXRE reporter, mRNA; actives raise or lower the signal. An outline of the steps:
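Bidirectional activity, baselined to DMSO, derived from reporter mRNA fluorescence (RT-PCR plus capillary electrophoresis) in HepG2 cells bearing cis-promoter reporter units, 24 h exposure.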

Assay [4] can be described thus: ATG_RORE_CIS: Attagene CIS-FACTORIAL HepG2 Assay for human RAR-related Orphan Receptor Element (RORE) (AID 2282959). Conditions: HepG2 Attagene cis-factorial RORE reporter, mRNA; actives raise or lower the signal. An outline of the steps: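 HepG2 cells carrying transiently transfected cis-regulated reporter units; RORE-driven reporter mRNA quantified 24 h post-dosing by RT-PCR, 6-FAM primer extension, HpaI digestion and capillary electrophoresis. Bidirectional fit versus DMSO.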

Assay [5] in a line: ATG_Sox_CIS: Attagene CIS-FACTORIAL HepG2 Assay for human SRY-box transcription factor (SOX) (AID 2282960). Conditions: HepG2 Attagene cis-factorial SOX reporter, mRNA; actives raise or lower the signal. In a few lines:
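HepG2 cells transiently transfected with multiple cis-regulated reporter units, then dosed for 24 h. Reporter mRNA quantified by RT-PCR, fluorescent labelling, HpaI digestion and capillary electrophoresis; bidirectional fit versus DMSO.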

The target in assay [6] is Transcription factor Sp1 (Homo sapiens) (UniProt P08047). As to the kind of experiment: ATG_Sp1_CIS: Attagene CIS-FACTORIAL HepG2 Assay for human Specificity Protein 1 (Sp1) (AID 2282961). The conditions noted are these: HepG2 Sp1 cis-reporter transcription, actives raise or lower the signal. In a few lines: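 HepG2 cells transiently transfected with multiplexed cis-regulated reporter constructs, chemical exposure 24 h. Reporter mRNA quantified by RT-PCR with capillary electrophoresis; bidirectional fit relative to DMSO.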
Sequence of Transcription factor Sp1 (Homo sapiens) (P08047 whole entry, looked up): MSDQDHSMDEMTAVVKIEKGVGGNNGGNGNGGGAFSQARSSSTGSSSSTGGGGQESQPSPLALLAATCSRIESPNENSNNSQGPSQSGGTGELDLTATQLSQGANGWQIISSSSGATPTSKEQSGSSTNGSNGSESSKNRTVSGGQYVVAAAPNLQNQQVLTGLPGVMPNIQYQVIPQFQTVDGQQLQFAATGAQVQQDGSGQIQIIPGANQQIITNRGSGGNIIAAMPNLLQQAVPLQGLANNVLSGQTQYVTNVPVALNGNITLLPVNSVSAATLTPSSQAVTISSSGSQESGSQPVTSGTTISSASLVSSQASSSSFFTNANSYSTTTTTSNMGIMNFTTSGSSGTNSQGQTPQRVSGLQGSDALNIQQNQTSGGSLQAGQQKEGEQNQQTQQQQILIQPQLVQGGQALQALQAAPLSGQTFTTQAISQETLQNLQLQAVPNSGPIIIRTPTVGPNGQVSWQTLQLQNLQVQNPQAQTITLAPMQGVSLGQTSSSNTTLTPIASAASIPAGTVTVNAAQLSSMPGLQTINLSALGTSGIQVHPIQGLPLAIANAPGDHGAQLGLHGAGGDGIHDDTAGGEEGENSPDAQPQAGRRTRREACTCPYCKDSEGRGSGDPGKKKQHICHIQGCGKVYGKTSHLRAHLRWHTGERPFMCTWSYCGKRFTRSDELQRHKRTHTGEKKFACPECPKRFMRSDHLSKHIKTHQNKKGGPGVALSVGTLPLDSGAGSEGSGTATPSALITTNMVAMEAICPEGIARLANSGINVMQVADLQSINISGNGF

The nature of assay [7]: ATG_SREBP_CIS: Attagene CIS-FACTORIAL HepG2 Assay for human Sterol Regulatory Element Binding (SREBP) (AID 2282962). The conditions noted are these: HepG2 Attagene cis-factorial SREBP reporter, mRNA; actives raise or lower the signal. In a few lines:
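Endogenous SREBP activity read as cis-element-driven reporter transcript in transiently transfected HepG2, 24 h post-dosing; quantified via RT-PCR plus capillary electrophoresis of fluorescent fragments. Gain or loss of signal fitted relative to DMSO baseline.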

Assay [8] can be described thus: ATG_TCF_b_cat_CIS: Attagene CIS-FACTORIAL HepG2 Assay for human T-Cell-Factor with beta-catenin (TCF/b-cat) (AID 2282965). The conditions noted are these: HepG2 TCF/beta-catenin cis-reporter transcription, actives raise or lower the signal. An outline of the steps: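 Endogenous TCF/LEF activity read as reporter transcript level via RT-PCR and capillary electrophoresis fluorescence in transfected HepG2, 24 h exposure; gain or loss of signal fitted against DMSO controls.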

Assay [9] is described as follows: ATG_TAL_CIS: Attagene CIS-FACTORIAL HepG2 Assay for human TAL Basal Promoter (AID 2282966).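 Further: background control endpoint measuring basal TAL promoter reporter mRNA not a specific factor.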 Conditions: HepG2 Attagene cis-factorial TAL promoter reporter; actives raise or lower the signal. In a few lines:
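Human hepatoma HepG2 cells, transfected with promoter-regulated reporter units, were treated 24 h. Reporter transcript levels, measured through RT-PCR and capillary electrophoresis, were fitted for gain or loss relative to DMSO.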

The nature of assay [10]: ATG_VDRE_CIS: Attagene CIS-FACTORIAL HepG2 Assay for human Vitamin D Receptor Element (VDRE) (AID 2282968). Conditions: HepG2 VDRE cis-reporter transcription, actives raise or lower the signal. An outline of the steps: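 Measures endogenous factor activity through cis-element-driven reporter transcripts in transiently transfected HepG2. Cells are treated 24 h; reporter mRNA is quantified by RT-PCR and capillary electrophoresis; fitting is bidirectional.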

Assay [11] deals with X-box-binding protein 1 (Homo sapiens) (UniProt P17861). Description: ATG_Xbp1_CIS: Attagene CIS-FACTORIAL HepG2 Assay for human X-box Binding Protein 1 (XBP1) (AID 2282972). Conditions: HepG2 XBP1 cis-element reporter, Attagene multiplex; actives raise or lower the signal. In a few lines:
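Reporter transcripts were quantified by RT-PCR with fluorescent primer extension and capillary electrophoresis after 24 h chemical exposure. Cells: transiently transfected HepG2 carrying cis-regulated reporter constructs; data fitted bidirectionally relative to DMSO.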

Assay [12] in a line: ATG_GAL4_TRANS: Attagene TRANS-FACTORIAL HepG2 Assay for GAL4 (Internal Marker) (AID 2282976; active means hit-call score of the fitted dose curve at least 0.9, where 1 is the maximum). Conditions: HepG2 Attagene TRANS GAL4 internal marker reporter. In a few lines:
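Liver HepG2 line bearing multiplexed GAL4-UAS reporter constructs; 24 h chemical treatment. Transcripts were quantified as fluorescent fragments on capillary electrophoresis after RT-PCR and HpaI cut, with activity fitted upward from DMSO.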

The target of assay [13] is Signal transducer and activator of transcription 3 (Homo sapiens) (UniProt P40763). As to the kind of experiment: ATG_STAT3_CIS: Attagene CIS-FACTORIAL HepG2 Assay for human Signal Transducer and Activator of Transcription 3 (STAT3) (AID 2282963). The conditions noted are these: HepG2, Attagene cis-factorial STAT3 reporter transcription; actives raise or lower the signal. In a few lines: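 Cis-factorial format: endogenous transcription factors in HepG2 drive transfected reporter units. After 24 h treatment, reporter RNA was reverse-transcribed, amplified, FAM-labelled and HpaI-digested before CE analysis; activity scored in both directions against DMSO.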
Sequence of Signal transducer and activator of transcription 3 (Homo sapiens) (P40763 whole entry, looked up): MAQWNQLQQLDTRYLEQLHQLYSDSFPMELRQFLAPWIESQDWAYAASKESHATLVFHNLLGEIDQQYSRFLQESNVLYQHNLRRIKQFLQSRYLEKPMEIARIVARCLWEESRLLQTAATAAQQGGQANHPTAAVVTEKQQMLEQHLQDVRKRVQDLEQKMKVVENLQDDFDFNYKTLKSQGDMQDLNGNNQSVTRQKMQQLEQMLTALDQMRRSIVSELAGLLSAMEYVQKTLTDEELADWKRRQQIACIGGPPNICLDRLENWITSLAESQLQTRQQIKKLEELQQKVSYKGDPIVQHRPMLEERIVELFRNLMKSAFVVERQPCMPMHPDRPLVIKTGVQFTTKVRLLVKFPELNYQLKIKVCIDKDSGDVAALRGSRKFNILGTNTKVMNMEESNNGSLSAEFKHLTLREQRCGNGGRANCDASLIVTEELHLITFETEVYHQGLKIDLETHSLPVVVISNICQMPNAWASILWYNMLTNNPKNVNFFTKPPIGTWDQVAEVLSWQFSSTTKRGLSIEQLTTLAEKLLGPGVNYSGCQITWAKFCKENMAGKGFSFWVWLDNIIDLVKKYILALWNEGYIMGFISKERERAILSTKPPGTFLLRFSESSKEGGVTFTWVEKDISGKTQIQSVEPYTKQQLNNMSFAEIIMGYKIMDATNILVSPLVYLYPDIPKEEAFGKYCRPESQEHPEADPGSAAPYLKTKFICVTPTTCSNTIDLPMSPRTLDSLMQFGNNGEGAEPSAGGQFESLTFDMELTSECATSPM

Assay [14] is described as follows: ATG_TA_CIS: Attagene CIS-FACTORIAL HepG2 Assay for human TA Basal Promoter (AID 2282964). The conditions noted are these: HepG2 Attagene CIS-factorial TA basal promoter reporter; actives raise or lower the signal. An outline of the steps:
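HepG2 cells transiently transfected with multiple reporter units under cis promoter elements, reporting endogenous transcription factor activity; this endpoint tracks the TA basal promoter as background control. Reporter mRNA after 24 h dosing measured by RT-PCR/capillary electrophoresis; bidirectional fits versus DMSO.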

Assay [15] is described as follows: ATG_TGFb_CIS: Attagene CIS-FACTORIAL HepG2 Assay for human Transforming Growth Factor (TGF) (AID 2282967). Conditions: HepG2 Attagene CIS TGFb reporter, mRNA transcription; actives raise or lower the signal. In a few lines:
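HepG2 cells transiently transfected with cis-promoter-driven multiple reporter units measure endogenous TF activity; reporter mRNA quantified at 24 h by RT-PCR, FAM labeling, HpaI digestion and capillary electrophoresis. Bidirectional fit vs DMSO.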

Assay [16] is described as follows: ATG_PPRE_CIS: Attagene CIS-FACTORIAL HepG2 Assay for human Peroxisome Proliferator-activated Response Element (PPRE) (AID 2282958). Conditions: HepG2 PPRE cis-element reporter, Attagene transcription factor profiling; actives raise or lower the signal. In a few lines: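 HepG2 cells are transiently transfected with multiplexed cis-promoter reporter units to report endogenous PPAR activity. After 24 h dosing, reporter mRNA is read by RT-PCR and capillary electrophoresis. Fitting is bidirectional against DMSO.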

Assay [17] addresses Nuclear receptor subfamily 1 group I member 3 (Homo sapiens) (UniProt Q14994). Description: ATG_CAR_TRANS: Attagene TRANS-FACTORIAL HepG2 Assay for human Constitutive Androstane Receptor (CAR) (AID 2282969; active means hit-call score of the fitted dose curve at least 0.9, where 1 is the maximum;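 further: activators raise reporter mRNA above DMSO so AC50 marks induction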). Conditions: HepG2 Attagene TRANS-FACTORIAL CAR reporter. An outline of the steps:
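Signal is reporter mRNA induction relative to DMSO, measured 24 h after dosing by RT-PCR with fluorescent primer extension and capillary electrophoresis. Human HepG2 liver cells carried transiently transfected chimeric NR-Gal4/GAL4-UAS reporter constructs.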

The target in assay [18] is Steroid hormone receptor ERR1 (Homo sapiens) (UniProt P11474). Description: ATG_ERRa_TRANS: Attagene TRANS-FACTORIAL HepG2 Assay for human Estrogen-Related Receptor alpha (ERRa) (AID 2282971; active means hit-call score of the fitted dose curve at least 0.9, where 1 is the maximum). The conditions noted are these: HepG2 Attagene TRANS reporter, ERRa transactivation. In a few lines: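 Signal gain relative to DMSO for an ERRa-Gal4 chimeric receptor, read as reporter mRNA by RT-PCR/capillary electrophoresis. Human HepG2 liver cells, transient multiplex reporter transfection, 24 h chemical exposure.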
Sequence of Steroid hormone receptor ERR1 (Homo sapiens) (P11474 whole entry, looked up, the tested form may be a part): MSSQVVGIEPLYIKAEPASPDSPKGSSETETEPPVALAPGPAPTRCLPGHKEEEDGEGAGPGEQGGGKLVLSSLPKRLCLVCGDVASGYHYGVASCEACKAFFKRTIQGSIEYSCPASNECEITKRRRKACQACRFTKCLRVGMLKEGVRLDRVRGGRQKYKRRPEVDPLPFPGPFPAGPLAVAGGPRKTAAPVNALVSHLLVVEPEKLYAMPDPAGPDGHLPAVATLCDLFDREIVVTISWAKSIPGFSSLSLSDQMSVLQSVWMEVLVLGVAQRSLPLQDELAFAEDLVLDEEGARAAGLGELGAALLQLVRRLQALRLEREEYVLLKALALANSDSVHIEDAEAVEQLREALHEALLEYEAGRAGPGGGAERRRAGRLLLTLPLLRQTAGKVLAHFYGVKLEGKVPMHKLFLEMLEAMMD

Assay [19] in a line: ATG_M_19_TRANS: Attagene TRANS-FACTORIAL HepG2 Assay for M19 Transcription Factor (Internal Marker) (AID 2282974; active means hit-call score of the fitted dose curve at least 0.9, where 1 is the maximum). Conditions: HepG2 Attagene TRANS-FACTORIAL M19 internal marker reporter. In a few lines: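 HepG2 transiently transfected with GAL4-UAS multiplex reporter constructs, exposed 24 h; reporter RNA quantified by RT-PCR, 6-FAM labeling, HpaI digestion and capillary electrophoresis; internal background marker fitted upward versus DMSO.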

Assay [20] has as its target Estrogen receptor (Homo sapiens) (UniProt P03372). As to the kind of experiment: ATG_ERa_TRANS: Attagene TRANS-FACTORIAL HepG2 Assay for human Estrogen Receptor alpha (ERa) (AID 2282970; active means hit-call score of the fitted dose curve at least 0.9, where 1 is the maximum). Conditions: HepG2 Attagene TRANS ERa GAL4 reporter, mRNA. An outline of the steps: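 Signal derives from fluorescence of labelled reporter PCR fragments separated by capillary electrophoresis. HepG2 cells transiently carrying multiple GAL4-UAS reporter units were treated 24 hours, and induction above DMSO baseline was fitted as activity.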

Sequence of X-box-binding protein 1 (Homo sapiens) (P17861 whole entry, looked up): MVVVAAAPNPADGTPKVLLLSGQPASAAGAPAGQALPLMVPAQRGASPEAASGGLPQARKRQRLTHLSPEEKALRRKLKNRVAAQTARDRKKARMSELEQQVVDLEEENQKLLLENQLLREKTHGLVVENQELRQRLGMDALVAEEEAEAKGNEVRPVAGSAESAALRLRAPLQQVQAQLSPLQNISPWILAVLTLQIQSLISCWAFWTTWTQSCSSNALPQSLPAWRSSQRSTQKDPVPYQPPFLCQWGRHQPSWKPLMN
Sequence of Nuclear receptor subfamily 1 group I member 3 (Homo sapiens) (Q14994 whole entry, looked up, the tested form may be a part): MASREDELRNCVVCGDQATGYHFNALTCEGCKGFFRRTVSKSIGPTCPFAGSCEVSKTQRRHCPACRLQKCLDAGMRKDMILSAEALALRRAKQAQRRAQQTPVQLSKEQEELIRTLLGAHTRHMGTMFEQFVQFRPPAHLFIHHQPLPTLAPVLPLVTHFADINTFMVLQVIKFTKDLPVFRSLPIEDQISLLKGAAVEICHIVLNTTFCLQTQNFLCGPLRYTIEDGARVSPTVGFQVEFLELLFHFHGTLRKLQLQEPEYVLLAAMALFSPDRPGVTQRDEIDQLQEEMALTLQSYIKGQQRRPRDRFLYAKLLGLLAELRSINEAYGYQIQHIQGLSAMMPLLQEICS
Sequence of Paired box protein Pax-6 (Homo sapiens) (P26367 whole entry, looked up): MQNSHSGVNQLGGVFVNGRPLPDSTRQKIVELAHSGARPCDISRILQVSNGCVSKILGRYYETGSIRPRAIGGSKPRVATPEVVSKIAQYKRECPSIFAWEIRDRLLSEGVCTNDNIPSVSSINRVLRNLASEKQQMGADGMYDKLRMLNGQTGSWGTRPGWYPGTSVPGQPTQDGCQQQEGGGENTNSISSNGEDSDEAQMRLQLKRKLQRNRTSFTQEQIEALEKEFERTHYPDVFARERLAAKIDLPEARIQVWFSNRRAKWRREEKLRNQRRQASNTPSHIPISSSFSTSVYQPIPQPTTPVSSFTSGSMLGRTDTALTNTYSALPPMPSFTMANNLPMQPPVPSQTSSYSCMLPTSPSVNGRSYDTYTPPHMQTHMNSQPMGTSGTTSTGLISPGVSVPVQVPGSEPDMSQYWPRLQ
Sequence of Estrogen receptor (Homo sapiens) (P03372 whole entry, looked up, the tested form may be a part): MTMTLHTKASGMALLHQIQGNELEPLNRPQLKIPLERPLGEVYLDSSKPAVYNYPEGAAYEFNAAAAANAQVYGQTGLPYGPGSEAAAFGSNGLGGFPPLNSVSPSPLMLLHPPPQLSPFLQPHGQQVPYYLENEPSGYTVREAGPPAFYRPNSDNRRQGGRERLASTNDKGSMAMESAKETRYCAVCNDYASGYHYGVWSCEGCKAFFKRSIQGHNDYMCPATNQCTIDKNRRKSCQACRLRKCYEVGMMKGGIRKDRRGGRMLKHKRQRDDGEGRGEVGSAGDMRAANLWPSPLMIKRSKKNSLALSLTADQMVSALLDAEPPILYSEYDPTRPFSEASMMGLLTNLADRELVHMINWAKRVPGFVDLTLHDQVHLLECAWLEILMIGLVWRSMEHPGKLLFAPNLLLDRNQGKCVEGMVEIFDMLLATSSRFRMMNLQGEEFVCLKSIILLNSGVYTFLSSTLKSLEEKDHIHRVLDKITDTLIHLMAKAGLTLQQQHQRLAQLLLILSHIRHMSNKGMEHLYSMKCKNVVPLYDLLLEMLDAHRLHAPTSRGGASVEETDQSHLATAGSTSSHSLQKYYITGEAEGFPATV

With `CCCCOCCOC(=O)COc1ccc(Cl)cc1Cl`, the outcome in [1], in assay [2], in assay [4], in [5], in [6] and in [7] was inactive. Also, the compound was classed as inactive in assay [8], in [9], in [10], in [11] and in assay [12]. Also, in assay [3], the AC50 is 39.9 µM (active).
For `CC(=O)OC(C)c1ccccc1` (stereo not given), the outcome in assay [1], in assay [2], in assay [5], in assay [6], in [7] and in [13] was inactive. The compound was called inactive in assay [14], in [8], in [9], in [15], in assay [10] and in assay [11]. The compound was called inactive in assay [12]. In addition, the AC50 in assay [3] is 37.6 µM (active).
`Cn1ccnc1`: the result in [1], in assay [2], in [16], in [4], in assay [5] and in assay [6] was inactive. Also, the result in [7], in assay [13], in [14], in assay [8], in [9] and in [15] was inactive. Further, the compound was called inactive in assay [10], in [17], in assay [18], in assay [11] and in assay [19].
In the case of `O=C(C=Cc1ccccc1)OCCc1ccccc1`, the outcome in [1], in [2], in [5], in assay [6], in [7] and in assay [13] was inactive. The call in assay [8], in [9], in assay [15], in assay [17], in assay [11] and in assay [19] was inactive. In addition, the result in [12] was inactive. The AC50 is 12.8 µM (active) in [3], 28 µM (active) in assay [10] and 29.4 µM (active) in [20].
For the compound `CC(C)c1ccc2ncccc2c1`, the result in assay [1], in assay [2], in assay [4], in [5], in assay [7] and in [13] was inactive. Also, the call in assay [14], in assay [8], in assay [9], in [15], in assay [17] and in assay [20] was inactive. The outcome in assay [18], in [11] and in assay [12] was inactive. Besides, the AC50 in assay [3] is 27.9 µM (active).
